Screening data: PubChem, National Center for Advancing Translational Sciences (NCATS)
A selection: hits, their analogues and other compounds. The true share with any hit is near 19%.
DT40 TDP1 no CPT: qHTS for Inhibitors of human tyrosyl-DNA phosphodiesterase 1 (TDP1): qHTS in cells in absence of CPT; DT40 Tdp1-/- hTDP1 cells, no CPT, ATP luminescence, 48 h; Potency, µM (highest dose often 46.2 µM), hits mostly inhibitors; actives 15% (n = 420,000); also: nearly all actives have a fitted effect of over 55% in size
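No-CPT arm: Tdp1-/-;hTDP1 DT40 cells (400/well) plus compounds, incubated ≥48 hr at 37 °C. Readout CellTiter-Glo luminescence.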
HT1080 IDH1KD tx: HT-1080 IDH1 knockdown cell toxicity (counter line). HT-1080 IDH1 knockdown viability, ATP luminescence, 48 h. Potency, µM (top dose mostly 46.1 µM), hits mostly cytotoxic. actives 2% (n = 360,000). AID 686971
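CellTiter-Glo luminescence after 48 h compound exposure at 37 degrees C of IDH1-knockdown HT-1080 cells in 5% FBS RPMI. %Activity scaled between DMSO wells and cell-free media wells, with curves fitted and assigned curve classes.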
TDP1 cell CPT: DT40-hTDP1 cell growth loss with CPT | actives 12% (n = 420,000) | chicken DT40 Tdp1-/-;hTDP1 cells + 20 nM CPT, ATP luminescence, 48 h | Potency, µM (highest dose often 46.2 µM), actives largely listed as inhibitors | AID 686979; also: nearly all actives have a fitted effect of over 55% in size
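Chicken DT40 Tdp1-/- cells complemented with human TDP1, 400 cells/well, exposed to compounds plus 20 nM camptothecin for at least 48 h at 37 C; viability read as ATP content by CellTiter-Glo luminescence.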
HT1080-NT tox: kills 2HG-producing HT-1080-NT fibrosarcoma cells | AID 686970 | Potency, µM (highest dose often 46.1 µM), hits mostly cytotoxic | actives 1.6% (n = 360,000) | HT-1080-NT fibrosarcoma viability, CellTiter-Glo ATP luminescence, 48 h;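 also: NT is the 2HG producing partner of a matched IDH1 knockdown line; nearly all actives have a fitted effect of over 55% in size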
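A 48-hour cytotoxicity screen used HT-1080-NT cells plated 2 hours before compound delivery. ATP-based CellTiter-Glo luminescence measured viability, normalized to DMSO and no-cell controls.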
IL-1B inflam inh: inhibitors of inflammasome signaling (IL-1 beta secretion); THP-1 LPS/ATP IL-1B secretion, AlphaLISA, 16 h; hits give low values; activity change, % at 57.5 µM; actives 4.7% (n = 360,000); in the data active = activity change below about -50%; inconclusive = mostly about -30% to -49%
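THP-1 cells pretreated 1 hr with compounds (up to 57.5 uM final), then stimulated with LPS (250 ng/mL final) plus ATP (1.25 mM final); secreted IL-1B measured by AlphaLISA after 16 hr, decreased signal indicating inhibition.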
Numbers stand for hits; ! = not active in a repeat. Unless noted, calls follow the shape of the dose curve; as a rule, active = well fitted curve in the direction sought with a large enough effect; inconclusive = small, poorly fitted or top-dose-only effect, or another doubt; inactive = no such curve, though single readings can be large; an effect the other way counts as inactive or inconclusive.

COC(C(=O)Nc1ccnn1C1CCN(Cc2nccs2)CC1)c1ccccc1 (centres undefined) was read as DT40 TDP1 no CPT inactive, HT1080 IDH1KD tx inactive, TDP1 cell CPT inactive, HT1080-NT tox inactive and IL-1B inflam inh inactive.
Screening Cc1cc(=O)[nH]c(Nc2cccc(C(F)(F)F)c2)n1 returned DT40 TDP1 no CPT 23µM, HT1080 IDH1KD tx inactive, TDP1 cell CPT inconclusive, HT1080-NT tox inactive and IL-1B inflam inh inactive.
For OC(COc1cccc2ccccc12)CN1CCN(c2ccccc2Cl)CC1 (centres undefined) the results were DT40 TDP1 no CPT inconclusive, HT1080 IDH1KD tx inconclusive, TDP1 cell CPT 18µM, HT1080-NT tox inconclusive and IL-1B inflam inh inactive.
`CCOC(=O)c1c(NC(=O)Cc2coc3cc(C)cc(C)c23)sc2c1CCC2` gave DT40 TDP1 no CPT inactive and TDP1 cell CPT inactive.
For OC(CNCCc1ccc(Cl)cc1)COc1cc(Cl)ccc1Cl (centres undefined) the results were DT40 TDP1 no CPT inconclusive, HT1080 IDH1KD tx inactive, TDP1 cell CPT 16µM, HT1080-NT tox inactive and IL-1B inflam inh inactive.
For CCN1CCN(c2cc(C)c3cc(NC(=O)c4ccc5c(c4)OCO5)ccc3n2)CC1 the results were DT40 TDP1 no CPT 15µM, HT1080 IDH1KD tx inconclusive, TDP1 cell CPT 12µM, HT1080-NT tox inconclusive and IL-1B inflam inh inactive.
O=C(Nc1ccc2c(c1)OCCO2)c1cccc(Br)c1 was read as DT40 TDP1 no CPT inactive, HT1080 IDH1KD tx inactive, TDP1 cell CPT inactive, HT1080-NT tox inactive and IL-1B inflam inh -54.
`COC(=O)[C@]12CCCCC=C1N(Cc1cccc3ccccc13)C(=O)[C@H](CC(=O)N1CCN(C(=O)C3CC3)CC1)C2` gave DT40 TDP1 no CPT 20.6µM, HT1080 IDH1KD tx inactive, TDP1 cell CPT inconclusive, HT1080-NT tox inactive and IL-1B inflam inh inactive.
For Cc1cccc(C)c1NC(=O)C(c1ccncc1)n1c(=O)c(-c2ccco2)nc2ccccc21 (centres undefined) the results were DT40 TDP1 no CPT inconclusive, HT1080 IDH1KD tx inactive, TDP1 cell CPT inactive, HT1080-NT tox inactive and IL-1B inflam inh inactive.
For COc1ccc(CNCC(O)(c2ccc(Cl)cc2)c2ccc(Cl)cc2)cc1OC the results were DT40 TDP1 no CPT 6.5µM, HT1080 IDH1KD tx inconclusive, TDP1 cell CPT 15µM, HT1080-NT tox inconclusive and IL-1B inflam inh inconclusive.
CCN(C(=O)CCS(=O)(=O)c1cc(Br)cc2c1N(C(=O)C1CC1)CC2)c1cccc(C)c1 was read as DT40 TDP1 no CPT inactive and TDP1 cell CPT inactive.
`CN(CC(=O)Nc1ccccc1Br)C(=O)CCSc1ccc(F)cc1` gave DT40 TDP1 no CPT 13µM, HT1080 IDH1KD tx inactive, TDP1 cell CPT inconclusive, HT1080-NT tox inactive and IL-1B inflam inh inactive.
`Cn1c(=O)c(-c2ccc(Cl)cc2)nc2cnc(N3CCNCC3)nc21` gave DT40 TDP1 no CPT 16µM and TDP1 cell CPT 10µM.
For O=C(c1cccc(F)c1)N1CCC[C@@]2(CCN(c3ccncc3)C2)C1 the results were DT40 TDP1 no CPT inactive and TDP1 cell CPT inactive.
For CCCCNS(=O)(=O)c1ccc(OCC(=O)OC)cc1 the results were DT40 TDP1 no CPT inactive, HT1080 IDH1KD tx inactive, TDP1 cell CPT inactive, HT1080-NT tox inactive and IL-1B inflam inh inactive.
Screening Cc1cc(C)c(S(=O)(=O)N2CCN(C(=O)c3ccc4c(c3)OCO4)CC2)c(C)c1 returned DT40 TDP1 no CPT inconclusive, HT1080 IDH1KD tx inactive, TDP1 cell CPT inactive, HT1080-NT tox inactive and IL-1B inflam inh -60.0.
For O=C(NCc1ccccc1C(F)(F)F)C1CC(c2ccc(C(F)(F)F)cc2)=NO1 (centres undefined) the results were DT40 TDP1 no CPT inconclusive, HT1080 IDH1KD tx inactive, TDP1 cell CPT inconclusive, HT1080-NT tox inactive and IL-1B inflam inh inactive.
Screening NC(=O)c1ccc(NC(=O)COC(=O)CCC2CCCCC2)cc1 returned DT40 TDP1 no CPT inactive, HT1080 IDH1KD tx inactive, TDP1 cell CPT inactive, HT1080-NT tox inactive and IL-1B inflam inh inactive.
Screening CCOC(=O)c1ccc(Oc2nc(NC(C)(C)C)nc(N(C)C)n2)cc1 returned DT40 TDP1 no CPT 21µM, HT1080 IDH1KD tx inconclusive, TDP1 cell CPT 13µM, HT1080-NT tox inconclusive and IL-1B inflam inh inactive.
Screening COc1ccc(-c2ccc3[nH]c4c(c3c2)CCN2C(=O)[C@@H]([C@H](C)O)[C@@H](N(C)C(=O)Nc3ccc(F)cc3)C[C@@H]42)cc1 returned DT40 TDP1 no CPT 12µM, HT1080 IDH1KD tx inconclusive, TDP1 cell CPT inconclusive, HT1080-NT tox inconclusive and IL-1B inflam inh inconclusive.
Screening COCCCNC(=O)c1c(NC(=O)Cc2coc3c(C)c(C)ccc23)sc2c1CCCC2 returned DT40 TDP1 no CPT 16µM and TDP1 cell CPT 16µM.
Screening CC(=O)OCC1=C[C@@H]2OC(=O)C3=CO[C@@H](O[C@@H]4O[C@H](CO)[C@@H](O)[C@H](O)[C@H]4O)[C@H]1[C@@H]32 returned DT40 TDP1 no CPT inactive, HT1080 IDH1KD tx inactive, TDP1 cell CPT inactive, HT1080-NT tox inactive and IL-1B inflam inh inactive.
For CCOCCc1nn2c(=O)cc(COC(=O)Cc3ccccc3)nc2s1 the results were DT40 TDP1 no CPT inactive and TDP1 cell CPT inactive.
c1ccc2oc(C3=NCCN3)cc2c1 was read as DT40 TDP1 no CPT inactive and TDP1 cell CPT inactive.
For Cc1cc(C)c2sc(N(CCCN(C)C)C(=O)CN3C(=O)c4ccccc4C3=O)nc2c1 the results were DT40 TDP1 no CPT inconclusive, HT1080 IDH1KD tx inconclusive, TDP1 cell CPT inconclusive, HT1080-NT tox inconclusive and IL-1B inflam inh inactive.
Screening Cc1cc(C)nc(Nc2nc(C(N)Cc3ccc(Cl)cc3)cs2)n1 (centres undefined) returned DT40 TDP1 no CPT 18µM, HT1080 IDH1KD tx 15µM, TDP1 cell CPT 18µM, HT1080-NT tox 21µM and IL-1B inflam inh inconclusive.
`O=C(Nc1ccn(Cc2ccccc2F)n1)c1ccc(COc2ccc(Br)cc2)cc1` gave DT40 TDP1 no CPT inconclusive, HT1080 IDH1KD tx inconclusive, TDP1 cell CPT 11µM, HT1080-NT tox inconclusive and IL-1B inflam inh inactive.
CC(C)(C)NC(=O)c1ccc2c(c1)CCO2 was read as DT40 TDP1 no CPT inactive, HT1080 IDH1KD tx inactive, TDP1 cell CPT inactive, HT1080-NT tox inactive and IL-1B inflam inh inactive.
For COC(=O)CNc1cccc(C(F)(F)F)c1 the results were DT40 TDP1 no CPT inactive, HT1080 IDH1KD tx inactive, TDP1 cell CPT inactive, HT1080-NT tox inactive and IL-1B inflam inh inactive.
Cc1ccc(-c2nc(CCNC(=O)C(=O)Nc3ccc(C)c(C)c3)cs2)cc1 was read as DT40 TDP1 no CPT inactive and TDP1 cell CPT inactive.
